# This is a sample that favours compounds with a hit; in the whole collection about 12% have one here.
# JMJD2A Tudor – JMJD2A Tudor domain (human) inhibition; AlphaScreen JMJD2A-Tudor / H3K4me3 peptide binding; Potency, µM (series often up to 114 µM), inactives show top-dose activity change, negative = inhibition, hits mostly inhibitors; actives 4.4% (n = 390,000); O75164; AID 504339; note: potency is the fitted concentration of half-maximal effect; % is set by controls: 0 for no effect and ±100 for the full control effect; nearly all actives have a fitted effect of over 50% in size
# HP1b binding inh – HP1-beta chromodomain-methylated histone interaction inhibition | AlphaScreen HP1-beta / biotin-H3K9me3 peptide binding | Potency, µM (doses to about 114 µM), for inactives: at the top dose activity change, negative = inhibition, actives largely listed as inhibitors | actives 0.56% (n = 390,000); note: potency is the fitted concentration of half-maximal effect; nearly all actives have a fitted effect of over 70% in size
# Target sequence (P83916 whole entry, looked up): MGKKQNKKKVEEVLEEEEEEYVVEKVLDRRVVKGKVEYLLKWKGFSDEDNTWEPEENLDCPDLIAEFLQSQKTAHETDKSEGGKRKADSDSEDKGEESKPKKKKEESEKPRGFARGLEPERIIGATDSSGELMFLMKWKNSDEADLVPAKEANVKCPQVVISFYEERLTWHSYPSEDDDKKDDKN
#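 AlphaScreen: HP1-beta (50 nM) preformed 30 min with biotin-H3(1-18)K9me3 peptide (50 nM) in PBS pH 7.4, 0.01% Tween-20. Compound added for 30 min at RT, then streptavidin donor/nickel chelate acceptor beads (10 ug/mL) for 30 min.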
# PI5P4Ka inh – inhibitors of human PI5P4K alpha | PI5P4Kalpha enzyme, ADP-Glo luminescence, 60 min; active compounds read low | max response, % | actives 1.2% (n = 330,000) | AID 652105; active = max response of -50% or lower; inconclusive = between -30% and -50%; inactive = -30% or higher; note: value at the top dose of about 77 µM; % is set by controls: 0 for no effect and ±100 for the full control effect
#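 Luminescence from ADP-Glo served as readout of PI5P4Kalpha activity in a qHTS format. Reaction: enzyme, substrate, compound, ATP at 5 microM final, 60 min at RT.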
# BAZ2B block – blocks human BAZ2B; Q9UIF8; AlphaScreen BAZ2B-H3K14Ac peptide displacement; Potency, µM (doses to about 114 µM), without a hit: at the top dose activity change, negative = inhibition, usual class: inhibitors; actives 4.4% (n = 360,000); AID 504333; note: potency is the fitted concentration of half-maximal effect; % is set by controls: 0 for no effect and ±100 for the full control effect; nearly all actives have a fitted effect of over 60% in size
#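 AlphaScreen luminescence quantifies BAZ2B engagement of H3K14Ac peptide; the protein and biotinylated peptide are both at 50 nM final, buffer PBS pH 7.4 with 0.01% Tween-20, all steps at room temperature.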
# PLK1 PBD inh – PLK1 (human) polo-box domain binding inhibition; Plk1 PBD binding of FITC phosphopeptide, fluorescence polarization; Potency, µM, without a hit: max response, negative = inhibition, usual class: inhibitors; actives 2.8% (n = 360,000); note: potency is the fitted concentration of half-maximal effect; series mostly up to about 57 µM; % is set by controls: 0 for no effect and ±100 for the full control effect; nearly all actives have a fitted effect of over 65% in size
# G9a block – blocks human histone lysine methyltransferase G9a; Q96KQ7; G9a H3K9 monomethylation, AlphaScreen, 2 h; Potency, µM (titrated, usually from 102 µM), for inactives: top-dose activity, negative = inhibition, most hits filed as inhibitors; actives 8.8% (n = 350,000); AID 504332; note: potency is the fitted concentration of half-maximal effect; % is set by controls: 0 for no effect and ±100 for the full control effect; nearly all actives have a fitted effect of over 75% in size
# Target sequence (Q96KQ7 913-1193 limits assumed): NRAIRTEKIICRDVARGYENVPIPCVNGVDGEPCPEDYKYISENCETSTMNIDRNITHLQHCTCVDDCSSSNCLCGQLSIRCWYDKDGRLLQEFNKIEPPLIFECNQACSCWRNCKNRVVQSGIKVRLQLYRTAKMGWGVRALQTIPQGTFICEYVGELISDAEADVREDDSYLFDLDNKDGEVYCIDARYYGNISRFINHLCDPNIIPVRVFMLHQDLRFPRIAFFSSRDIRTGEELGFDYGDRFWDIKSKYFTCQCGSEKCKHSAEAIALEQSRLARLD
#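 G9a (20 nM) preincubated 15 min RT with compounds, then 500 nM biotinylated H3K9 peptide and 20 uM SAM added; 2 h RT reaction. Monomethyl-H3K9 product detected by AlphaScreen with anti-H3K9me1 antibody, streptavidin donor and anti-rabbit IgG acceptor beads.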
# Starred values were filed as active, the others as inactive; u = inconclusive; x = not tested or not shown; [ ] = dose if it differs, or a comment. Unless noted, calls come from the whole dose curve; as a rule, active = well fitted curve in the direction sought with a large enough effect; inconclusive = small, poorly fitted or top-dose-only effect, or another doubt; inactive = no such curve, though single readings can be large; an effect the other way counts as inactive or inconclusive.
SMILES,JMJD2A Tudor,HP1b binding inh,PI5P4Ka inh,BAZ2B block,PLK1 PBD inh,G9a block
O=C(O)c1ccc2c(c1)C(=O)N(CCC1=CCCCC1)C2=O,4%,20%,-70*,1%,-2%,-2%[12.7 µM]
O=C(/C=C\Nc1cccc(F)c1)c1cccs1,-1%[11.4 µM],85%,0,16%,-22%,-7%[59 µM]
C=CCOc1cccc(CNc2ccc3[nH]c(=O)[nH]c3c2)c1,u,-25%,1,u,0%,20µM*
COc1cccc(-c2n[nH]c(=S)n2Cc2ccco2)c1OC,7.9µM*,14%,x,-5%,-9%,u
COc1ccc(C(=O)OCc2ccccc2C#N)cc1S(=O)(=O)N1CCOCC1,x,x,-1,x,7%,x
Cc1nn(C(=O)CCCn2cc([N+](=O)[O-])cn2)c(C)c1Cl,20µM*,2%,u,6%,21µM*,-32%
COc1ccc2[nH]c(C(=O)NCCN3CCCCC3)cc2c1,-34%,15%,-4,-15%,-1%,56µM*
CCC(C)NC(=O)CC1Oc2ccc(C)cc2NC1=O (configuration not stated),-15%,42%,-4,5%,-10%,45µM*
Cc1ccc(NC2=CC(=O)C(=O)c3ccccc32)cc1,u,-29%,x,40µM*,-9%,u
O=C(N/N=C1/CC2C=CCC12)c1cccs1 (configuration not stated),5%,46%,2,-20%,0%,-20%
CCC(CC)c1nnc(NC(=O)c2cccc(S(=O)(=O)N3CCOCC3)c2)s1,-23%,17%,4,x,-2%,x
NC(=O)C1CCN(S(=O)(=O)c2ccc(N3CCCCS3(=O)=O)cc2)CC1,-2%,35%,x,0%,x,9%[12.7 µM]
C#CCOCCOCCOCCNc1nc(N2CCOCC2)nc(N2CCN(C(=O)[C@H]([C@@H](C)O)n3cc(CCCCN)nn3)CC2)n1,-15%,19%,8,u,-18%,45µM*
Cc1nc(NC(=O)c2ccccc2)sc1-c1csc(Nc2cccc(Cl)c2)n1,x,x,x,u,x,50µM*
COc1ccccc1NC(=O)CN1C(=O)C(c2ccc(F)cc2)=NC1(C)C,3%,30%,x,-2%,x,5%[59 µM]
O=C(CN1C(=O)NC2(CCCC2)C1=O)NCCc1ccc(Cl)cc1Cl,-14%,18%,-1,-5%,-1%,3%[2.33 µM]
Cc1nnc(NC(=O)CSc2ccc3nnc(-c4ccccn4)n3n2)s1,79µM*,34%,3,x,-2%,-33%
CSc1ccccc1C(=O)Nc1cccc(C)c1,-7%,37%,x,3%,-1%,45µM*
CCC(C)n1c(=N)c(C(=O)NC2CCCCC2)cc2c(=O)n3ccccc3nc21 (configuration not stated),-12%,32%,x,3%,x,-1%[59 µM]
CCC(C(=O)NCCC1=CCCCC1)n1nc(C)c2c(C)n(-c3ccccc3)nc2c1=O (configuration not stated),u,5%,10,-27%,27µM*,44%
C=CCn1c(SCC(=O)NC2CCCC2)nnc1-c1cccnc1,-14%,23%,3,1%,-9%,x
COc1cc(NC(=O)c2ccc(C)c(Cl)c2)ccc1NC(=O)c1cc2ccccc2o1,14%,-1%,x,u,x,7%[59 µM]
COc1ccc(/C=N/NC2=NS(=O)(=O)c3ccccc32)cc1,-14%,29%,-10,-7%,-1%,-22%
O=C(CC1OCC2CCCN2C1=O)Nc1ccc([N+](=O)[O-])cc1 (configuration not stated),-7%,37%,-4,2%,-1%,8.9µM*
CCc1ccc(Nc2nnc(SCC(=O)NC(=O)CN3CCCC3=O)s2)cc1,u,-6%,u,u,-5%,6.3µM*
SMILES,JMJD2A Tudor,HP1b binding inh,PI5P4Ka inh,BAZ2B block,PLK1 PBD inh,G9a block
O=C(NCc1ccco1)c1ccc(-c2ccccc2Cl)o1,-16%,-5%,-5,u,-4%,56µM*
Cc1nc2sc(C(c3ccccc3)N3CCN(C(=O)c4ccco4)CC3)c(O)n2n1 (configuration not stated),-4%,29%,x,-5%,-8%,-3%[59 µM]
NC(=O)c1ccc(NC(=O)COC(=O)CCC(=O)c2ccc(Cl)cc2)cc1,u,8%,-26,-2%,24µM*,-3%
Cc1c(CN(C)C)c2c(n1Cc1ccccc1)C(=O)c1ccccc1-2,50µM*,u,8,50µM*,1%,u
COc1cc(C(CC(=O)Nc2ccc(F)cc2F)N2Cc3ccccc3C2=O)cc(OC)c1OC (configuration not stated),-8%,20%,x,-12%,x,-7%[59 µM]
CCCCC[C@]12Cc3cc(OC)c(OC)cc3C(O1)c1c(cc(C)n(-c3ccccc3)c1=O)O2,x,x,x,11µM*,x,8%[2.33 µM]
Cc1cc(C)c2c(c1)CC(C)(C)CC2=O,-2%,28%,-1,x,-3%,x
O=C(NCc1ccco1)C1CC(c2ccccc2C(F)(F)F)=NO1 (configuration not stated),-12%,33%,-8,-1%,-13%,6%[59 µM]
O=C(O)CCn1c(CO)nc2ccccc21,-11%,-7%,2,56µM*,2%,3%
ClCc1nc2ccccc2c2ccccc12,1%,45%,0,-1%,u,71µM*
COCc1nnc(NC(=O)C2CCN(C(=O)c3ccco3)CC2)s1,13%,-16%,-19,-2%,27µM*,13µM*
COc1cccc(N/C=C/C(=O)c2ccc(Br)cc2)c1,7%,80%,38,x,-1%,x
COc1cc(NC(=S)N2CCN(CCO)CC2)c(OC)cc1Cl,-1%,42%,-7,-7%,-7%,0%
N#CC1=C(N)Oc2n[nH]c(-c3cccs3)c2C1c1cccs1 (configuration not stated),-25%,14%,-53*,-28%,24µM*,-3%[12.7 µM]
O=c1cc(O)n(Cc2ccc(F)cc2)c(=O)[nH]1,0%,26%,-17,-4%,-25%,-6%

# Screening data (PubChem)
